# Compounds without any hit were thinned out: in the full panel of roughly 83,000, 20% have a hit.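 Activity criterion: percent growth below 10, measured after cells in 96-well plates were exposed to a single compound concentration for 48 hours.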 A number with no mark means an inactive call. Activity calls are given as the source filed them.
# How the values were obtained:
# Test in all cases: NCI-60 one-dose screen, 48 h (100 = growth as untreated, 0 = no growth, -100 = all killed)
# NCI-H226 lung = conditions: 10 µM
# NCI-H322M lung = conditions: 10 µM unless noted
# HOP-62 NSCLC = conditions: 10 µM unless noted
# NCI-H460 lung = conditions: 10 µM unless noted
# HOP-92 NSCLC = conditions: 10 µM unless noted
# NCI-H522 lung = conditions: 10 µM
# A549/ATCC NSCLC = conditions: 10 µM unless noted
# 786-0 renal = conditions: 10 µM unless noted
# COLO 205 colon = conditions: 10 µM unless noted
# DU-145 prostate = conditions: 10 µM unless noted
# MALME-3M melanoma = conditions: 10 µM unless noted
# MDA-MB-231 breast = conditions: 10 µM unless noted
# RXF 393 renal = conditions: 10 µM unless noted
# SF-268 CNS = conditions: 10 µM unless noted
# SF-295 CNS = conditions: 10 µM unless noted
# SF-539 CNS = conditions: 10 µM unless noted
# UACC-257 melanoma = conditions: 10 µM unless noted
# M14 melanoma = conditions: 10 µM unless noted
# K-562 leukemia = conditions: 10 µM unless noted
Compound,growth (NCI-H226 lung),growth (NCI-H322M lung),growth (HOP-62 NSCLC),growth (NCI-H460 lung),growth (HOP-92 NSCLC),growth (NCI-H522 lung),growth (A549/ATCC NSCLC),growth (786-0 renal),growth (COLO 205 colon),growth (DU-145 prostate),growth (MALME-3M melanoma),growth (MDA-MB-231 breast),growth (RXF 393 renal),growth (SF-268 CNS),growth (SF-295 CNS),growth (SF-539 CNS),growth (UACC-257 melanoma),growth (M14 melanoma),growth (K-562 leukemia)
CC(C)N1CCN(c2ccc(OC[C@H]3CO[C@](Cn4cncn4)(c4ccc(Cl)cc4Cl)O3)cc2)CC1,93.6%,106%,81%,103%,71.2%,78%,89.6%,99.2%,62.9%,111%,86.1%,65.8%,74.7%,102%,89%,79.4%,-28.4% (active),52.8%,–
O=[N+]([O-])c1ccc(O)c2ncccc12,81.1%,31.6%,50.9%,23.2%,67.4%,51.6%,46.6%,66.5%,80.5%,75.8%,52.2%,46%,92.4%,50.2%,24.5%,42.2%,73.6%,47.3%,–
Cc1nc(NN)c([N+](=O)[O-])c(NN)n1,106%,110%,110%,103%,102%,108%,100%,104%,118%,109%,106%,107%,160%,102%,98.5%,95.2%,99.3%,98.2%,93.6%
COc1ccc(-c2nc3sccn3c2/C=C/C(=O)c2cc(OC)c(OC)c(OC)c2)cc1OC,64.9%,57.9%,36.9%,6.91% (active),0.346% (active),15.3%,54.4%,27.7%,29.6%,6.29% (active),37.7%,31.7%,-1.12% (active),28.2%,5.22% (active),24.6%,24.5%,7.09% (active),13.9%
C[C@@H](Oc1cc(-c2cnn(C3CC4(CCCNC4)C3)c2)cnc1N)c1c(Cl)ccc(F)c1Cl (stereo partly specified),58.8%,58.9%,54%,0.489% (active),-7.41% (active),23.6%,16.6%,25.2%,-30.9% (active),36.7%,-64.7% (active),2.82% (active),-9.61% (active),23%,14.4%,11.2%,-87.2% (active),-59.5% (active),0.205% (active)
O=S(=O)(OCCO)c1ccccc1,98.1%,103%,126%,113%,101%,95.5%,97.2%,108%,118%,112%,105%,97.2%,98.1%,102%,93.1%,106%,103%,109%,–
COc1cccc(C2C3=C(COC3=O)N(CCO)c3cc4c(cc32)OCO4)c1 (stereo unspecified),51.6%,48.9%,30.4%,12.3%,65.7%,-39.4% (active),25.9%,18.5%,-27.1% (active),0.613% (active),82.4%,34.6%,-14.5% (active),38.3%,-13.8% (active),-19.1% (active),35.5%,-24.2% (active),21%
COc1cc(C2C3=C(COC3=O)N(CCO)c3cc4c(cc32)OCO4)cc(OC)c1O (stereo unspecified),61.7%,52.5%,41.7%,16.1%,66%,-40.7% (active),52.1%,20%,7.23% (active),11.3%,35.3%,54%,13.1%,51.1%,8.07% (active),12.7%,14.5%,9.86% (active),27.9%
Cc1ccc(C)c2c1sc1nc3nc4sc5ccccc5n4c(=N)c3c(=O)n12,115%,120%,97.3%,95.5%,72.3%,116%,111%,100%,109%,108%,143%,93.5%,122%,95.6%,104%,101%,129%,94.8%,132%
COc1ccc(/C=C2\CN(Cc3cn(CCCNc4ccnc5cc(Cl)ccc45)nn3)C/C(=C\c3ccc(OC)c(OC)c3)C2=O)cc1OC,-52.4% (active),22.7%,-1.63% (active),-5.13% (active),25.5%,0.468% (active),5.33% (active),-1.83% (active),1.93% (active),11.7%,17.8%,-10.2% (active),-95.1% (active),-4.95% (active),-55.9% (active),6.69% (active),45.3%,-21.5% (active),4.56% (active)
COC(=O)c1cc(-c2ccc(C)cc2)n(C(=O)CSc2nc3sc(C(N)=O)c(C)c3c(=O)n2Cc2ccccc2)n1,103%,129%,98.6%,103%,92.5%,95%,107%,102%,93.5%,102%,–,–,106%,108%,109%,104%,106%,102%,101%
Cc1nc2cc(Nc3nc(NCCO)nc(Nc4ccc(F)cc4)n3)ccc2n1Cc1ccccc1,91.6%,98.9%,94%,83.5%,49.9%,85.6%,74.1%,94.7%,94.5%,88.5%,105%,80.3%,90.2%,92.2%,86.4%,94.4%,98.8%,93%,19.2%
O=C(O)C[C@H](O)C[C@H](O)/C=C/c1c(C2CC2)nc2ccccc2c1-c1ccc(F)cc1,65.6%,58.1%,84.9%,94.4%,-12% (active),53.7%,105%,91.9%,102%,113%,104%,-47.7% (active),63.5%,31.9%,22.9%,81.2%,95.5%,90.8%,–
FCOC(C(F)(F)F)C(F)(F)F,106%,97.5%,114%,111%,120%,96.6%,99.1%,97.7%,117%,113%,92.2%,120%,115%,115%,106%,98.8%,90.4%,99.9%,–
NS(=O)(=O)c1cc(Br)c2c(c1)S(=O)(=O)NCN2,113%,119%,113%,112%,93%,102%,101%,106%,114%,108%,121%,118%,174%,103%,104%,101%,94.5%,109%,80.6%
COc1ccc(NC(=O)c2ccc3c(c2)nc(-c2ccc(Cl)cc2)n3-c2cc(C(C)(C)C)[nH]n2)cc1,91.5%,85.5%,106%,101%,59.3%,73.7%,79.7%,87.6%,–,90.2%,91.1%,95.4%,79.1%,76.2%,67.8%,87.6%,96.4%,82.3%,86%
